Values without a mark were called inactive.
System: Escherichia coli Nissle 1917
Assay: DuctApe activity index of respiration/growth curve (0 no growth to 9 maximum) (index 0-9); higher = more growth / nutrient utilisation, active = 3 or more; extreme values may be limits of the assay
Conditions: nutrient role: sole nitrogen source (pyruvate carbon); incubation: 48 h, 37 °C
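Note: biolog PM4 phosphorus and sulfur plates, tetrazolium violet dye reduction read in the OmniLog every 15 min, kinetic curves scored by DuctApe, each plate run in triplicate.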

SMILES | DuctApe activity index
NC(=O)[C@H]1O[C@@H](O)[C@H](O)[C@@H](O)[C@@H]1O [Glucuronamide] | 4.33 (active)
N[C@@H](Cc1c[nH]cn1)C(=O)O [L-Histidine] | 0
NCCC[C@H](N)C(=O)O [L-Ornithine] | 4 (active)
CC(C)C[C@H](N)C(=O)O [L-Leucine] | 1.33
NCCCCN [Putrescine] | 0
N=C(N)NCCC[C@H](N)C(=O)O [L-Arginine] | 8 (active)
NC(=O)CC[C@H](N)C(=O)O [L-Glutamine] | 8.33 (active)
NCCCC[C@H](N)C(=O)O [L-Lysine] | 1
N[C@@H](CO)C(=O)O [L-Serine] | 8 (active)
N[C@H](CO)C(=O)O [D-Serine] | 7.67 (active)
C[C@H](N)C(=O)O [L-Alanine] | 8 (active)
NC(=O)C[C@H](N)C(=O)O [L-Asparagine] | 8.67 (active)
O=c1[nH]cnc2c1ncn2[C@@H]1O[C@H](CO)[C@@H](O)[C@H]1O [Inosine] | 0
N[C@H](CC(=O)O)C(=O)O [D-Aspartic acid] | 0
N[C@H]1C(O)O[C@H](CO)[C@@H](O)[C@@H]1O (stereo partly drawn) [D-Glucosamine] | 3.33 (active)
CSCC[C@H](NC(=O)CN)C(=O)O | 7 (active)
Cc1cn([C@H]2C[C@H](O)[C@@H](CO)O2)c(=O)[nH]c1=O [Thymidine] | 0
N[C@@H](CCC(=O)O)C(=O)O [L-Glutamic acid] | 8 (active)
O=c1ccn([C@@H]2O[C@H](CO)[C@@H](O)[C@H]2O)c(=O)[nH]1 [Uridine] | 0
